Results filed as inconclusive are left out. Calls of active or inactive are those of the source. Calls come from the whole dose curve; as a rule, active = well fitted activation curve with a large enough effect in the main read-out, with a control signal flat; inconclusive = small, poorly fitted or top-dose-only effect, or effect the other way, or a change in a side signal; inactive = no such curve, though single readings can be large or run the other way.
Potency is the fitted concentration of half-maximal effect.

Chain of Thyrotropin receptor (Homo sapiens) (P16473 whole entry, looked up): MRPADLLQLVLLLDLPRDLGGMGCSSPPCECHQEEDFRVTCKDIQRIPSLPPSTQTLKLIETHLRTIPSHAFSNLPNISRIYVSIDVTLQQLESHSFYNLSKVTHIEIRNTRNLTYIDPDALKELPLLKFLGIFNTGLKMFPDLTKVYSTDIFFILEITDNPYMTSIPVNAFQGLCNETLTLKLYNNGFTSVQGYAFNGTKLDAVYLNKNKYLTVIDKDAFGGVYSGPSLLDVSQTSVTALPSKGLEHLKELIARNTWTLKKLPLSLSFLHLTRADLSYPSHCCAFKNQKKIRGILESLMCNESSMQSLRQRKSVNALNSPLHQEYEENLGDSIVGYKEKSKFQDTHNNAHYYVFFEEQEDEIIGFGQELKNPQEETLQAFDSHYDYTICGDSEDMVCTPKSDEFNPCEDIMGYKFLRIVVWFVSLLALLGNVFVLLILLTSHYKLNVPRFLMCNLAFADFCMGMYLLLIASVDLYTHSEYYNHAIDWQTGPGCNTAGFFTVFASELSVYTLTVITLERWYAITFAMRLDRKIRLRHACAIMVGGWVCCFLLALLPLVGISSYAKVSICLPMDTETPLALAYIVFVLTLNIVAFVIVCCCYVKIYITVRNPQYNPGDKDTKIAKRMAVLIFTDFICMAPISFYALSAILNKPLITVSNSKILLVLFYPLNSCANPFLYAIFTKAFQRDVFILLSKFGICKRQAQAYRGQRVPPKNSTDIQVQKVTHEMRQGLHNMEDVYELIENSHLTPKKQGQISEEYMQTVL

The assay addresses Thyrotropin receptor (Homo sapiens) (UniProt P16473). In words: Confirmation Concentration-Response Assay for Agonists of the Thyroid Stimulating Hormone Receptor. For activation: % of control where 0% means no effect. To be noted: HEK293 TSHR-CNG cells, membrane potential dye, cAMP; series mostly up to 25.6 µM; activation: at the top concentration. The text has this: NIH Chemical Genomics Center [NCGC] NIH Molecular Libraries Screening Centers Network [MLSCN] MLSCN Grant: 1 X01 MH080680-01 PI Name: Dr. Marvin Gershengorn, NIH NCGC Assay Overview: Thyroid Stimulating Hormone Receptor TSH is an alpha/beta heterodimeric glycoprotein hormone secreted from the anterior pituitary gland which belongs to the glycoprotein hormone family. The actions of TSH are mediated by a seven-transmembrane receptor, which upon TSH binding couples preferentially to the G-alpha (s) protein (Gs), resulting in activation of adenylate cyclase and increase in cyclic adenosine 3', 5' monophosphate (cAMP). The TSH receptor (THSR) is mainly expressed in thyroid follicular cells and regulates their growth and function. Recombinant TSH is used to activate TSHR in patients with thyroid cancer receiving thyroid hormone suppression therapy and to screen for residual tumor after surgery, but it is expensive and must be administered intramuscularly. An orally active small molecule TSHR agonist would serve as an invaluable research tool for studying TSHR pharmacology and physiology, and would have multiple advantages in therapeutic settings. However, no selective small molecule agonist of the TSH receptor exists, and no small molecule screen for TSHR agonists has ever been reported. This cell based assay utilized a cyclic nucleotide gated ion channel (CNG) as a biosensor for cAMP induction by potential TSHR agonists. TSHR cell line HEK 293 cells stably expressing the TSHR as well as a modified CNG were purchased from BD biosciences. Stimulation of cAMP production causes the CNG to open and subsequent membrane depolarization to occur. A fluorescent membrane potential dye (BD biosciences) was utilized to detect cAMP stimulation in TSHR cells. The cells were maintained in DMEM medium (Invitrogen) containing 10 % FBS (Hyclone), 100 units/ml Penicillin, 100 ug/ml Streptomycin (Invitrogen), and 250 ug/ml Geneticin (Invitrogen) and 1 ug/ml Puromycin (Invitrogen) at 37C in 5% CO2. HEK 293 cells expressing CNG but without TSHR (parental cells) were used in concert to control for compounds signaling through endogenous receptors and targets of HEK 293 cells.
NCGC Assay Protocol Summary: High Throughput Screening. Freshly passaged cells (TSHR or parental) were dispensed into 1536-well assay plates at 4 ul/well in DMEM containing phenol red (Invitrogen), 10% FCS (Hyclone), and 100 units/ml Penicillin, 100 ug/ml Streptomycin (Invitrogen) and incubated at 37 C with 5% CO2 for 20 to 36 hrs before the robotic screening. The screen was initiated by addition of 4 ul/well membrane potential dye containing 100 uM RO 20-1724 (Sigma Aldrich), followed by 60 min incubation at room temperature to allow for dye equilibration across the cell membrane. 23 nl/well compound or control was then added to the assay plates, which were incubated for additional 30 min before reading a Envision fluorescence plate reader (Perkin Elmer) in bottom-read mode for fluorescence intensity (emission at 590 nm). Keywords: Thyroid-stimulating hormone TSH, TSHR, TSHR agonist, quantitative high throughput screening, qHTS, HTS, probe identification, CNG, cAMP, cyclic nucleotide gated ion channel PubChem
With `O=C(Nc1ccc(N2CCOCC2)cc1)C1CC1`, the “activation” value was 14.8% (inactive). The same measure, in the same setting: next, `CCc1ccc(-c2nc(CN3CCC(C(=O)N4CCN(c5ccccc5)CC4)CC3)c(C)o2)cc1`: -56.9% (inactive). For the compound `COc1ccc(-c2cc(C(F)(F)F)nc(SCCC(=O)N3CCOCC3)n2)cc1`, the Potency is 15.8 µM (active). For the compound `C=CCn1c(NCc2ccc3c(c2)OCO3)nc2ccccc21`, the “activation” value was -24.4% (inactive). As to `Cc1nc2ccc(Br)cn2c(=O)c1Cl`, the “activation” value is 24.6% (inactive).

As for `COc1cc(/C=N/n2c(SC)nnc(C(C)(C)C)c2=O)ccc1O`, the “activation” value was -13% (inactive). For the compound `O=C1N(c2ccccc2)C2CS(=O)(=O)CC2N1c1ccc(Cl)c(Cl)c1` (stereo not given), the “activation” value is -86.5% (inactive). The same measure, in the same setting: next, `Cc1ccccc1-n1nc(C)c2cc(C(=O)N3CCN(S(=O)(=O)c4ccc(F)cc4)CC3)sc21`: -1.75% [at 32.9 µM] (inactive). `Cc1cnc(NC(=O)c2ccc3c(c2)C(=O)N(Cc2ccco2)C3=O)s1`: the “activation” value was -33.1% (inactive). Take `NC(=O)c1nsc(C(=O)N(CC(=O)NCc2ccc3c(c2)OCO3)C2CCCC2)c1N`: the Potency was 12.6 µM (active).

In the case of `O=C(CN(Cc1ccc(F)cc1)S(=O)(=O)c1ccccc1)N1CCCCC1`, the Potency was 10 µM (active). As to `Cc1cccc(NC(=O)CSc2nnc(-c3ccccc3)n2N)c1C`, the “activation” value was 22.7% (inactive). `Cc1onc(-c2ccccc2Cl)c1C(=O)Nc1ccc(-n2nncc2-c2ccco2)cc1`: the Potency is 12.6 µM (active).

With `Cc1cc(SCNC(=O)c2ccccc2)ncn1`, the “activation” value was 9.24% (inactive). The same measure, in the same setting: then `CCOC(=O)c1cnc(-n2nc(C)cc2C)nc1-n1nc(C)cc1C`, with -13.4% [at 32.9 µM] (inactive); and `CCOC(=O)c1ccc(NC(=O)c2ccc(CN3CCOCC3)cc2)cc1`, with -4.24% [at 32.9 µM] (inactive); and `CCOC(=O)CSc1nnc(NC(=O)c2cccc(S(=O)(=O)N3CCCCC3)c2)s1`, with -211% (inactive). Same read-out and setting: then `CSc1nc(NC(C)(C)C)nc(Oc2ccc(=O)[nH]n2)n1`, with 25% [at 32.9 µM] (inactive); and `Nc1ccc2c(c1)COc1ccccc1O2`, with -6.04% (inactive). Still for that read-out and setting: then `COc1ccc(CNc2nc(SC)n[nH]2)cc1OC`, with 13.1% (inactive). Turning to `COc1ccc(S(=O)(=O)NCCC(=O)NCc2ccc(F)cc2)cc1`, the “activation” value is 1.97% [at 32.9 µM] (inactive). Take `CC1(C)c2ccccc2N2CC(=O)NC21/C=C/c1ccco1` (stereo not given): the Potency was 12.6 µM (active). On to `CC(c1ccco1)N(C(=O)c1ccc(Cl)s1)c1ccccn1` (stereo not given), for which the Potency is 7.94 µM (active).

As for `CC(=O)N1CCCc2cc(S(=O)(=O)N(CC(C)C)CC(C)C)ccc21`, the Potency was 12.6 µM (active). Consider `Cc1onc(-c2ccccc2)c1C(=O)N1CCCSC1=Nc1ccccc1`, for which the Potency was 7.94 µM (active). Turning to `Cc1cc(C)nc(N(C#N)CC(=O)N2CCC(C(N)=O)CC2)n1`, the “activation” value is 8.57% [at 32.9 µM] (inactive).

Take `CCOC(=O)N1CCC(NC(=O)c2ccc(CNS(=O)(=O)c3ccc(F)cc3)cc2)CC1`: the “activation” value is 18% [at 32.9 µM] (inactive).

In the case of `COc1cccc(C(c2nnnn2Cc2ccccc2)N2CCN(C(=O)c3ccco3)CC2)c1OC` (stereo not given), the “activation” value is -7.01% [at 32.9 µM] (inactive). On the same count and under the same terms, then `CCn1c(=O)c(C(=O)CN2CCCc3ccccc32)c(N)n(Cc2ccccc2)c1=O`, with -31.3% (inactive). On to `Cc1occc1-c1nnc(SCC(=O)Nc2ccccc2)n1C(C)c1ccccc1` (stereo not given), for which the Potency is 12.6 µM (active).

For `COC(=O)C1=C(C)OC(N)=C(C#N)C1C1CCCCC1` (stereo not given), the Potency was 6.31 µM (active). Regarding `CCS(=O)(=O)N1CCN(C(C)CCc2ccccc2)CC1` (stereo not given), the “activation” value is 7.23% [at 32.9 µM] (inactive). Still for that read-out and setting: next, `Cc1ccc(S(=O)(=O)N2CCC(C(=O)NCCCN3CCCCCC3)CC2)cc1`: 13.1% [at 32.9 µM] (inactive); `Cc1ccccc1NC(=O)N1C2CCCC1CC(NC(=O)C1CC1)C2` (stereo not given): 18.7% (inactive). Still for that read-out and setting: then `COc1cccc(C2CC(c3ccccc3OC)n3nc(N)nc3N2)c1` (stereo not given), with 15.4% (inactive). Turning to `CN(Cc1ccco1)C(=O)Cn1c(=O)oc2cc(S(=O)(=O)NCc3ccccc3)ccc21`, the Potency is 12.6 µM (active). For `O=C(C1COc2ccccc2O1)N1CCCC1` (stereo not given), the “activation” value is -9.39% (inactive).

Turning to `O=C(CN(Cc1ccccc1Cl)C(=O)Cn1nnc(-c2cccs2)n1)NCC1CCCO1` (stereo not given), the “activation” value is 11.5% [at 32.9 µM] (inactive).

Regarding `O=c1c2ccccc2ncn1-c1ccc2c(c1)OCCO2`, the “activation” value was 13.2% (inactive). The same measure, in the same setting: then `Cc1cc(Cl)c(S(=O)(=O)Nc2ccc3c(c2)OCO3)cc1OCC(N)=O`, with -7.58% [at 32.9 µM] (inactive).

Source of the values: PubChem BioAssay AID939 (National Center for Advancing Translational Sciences (NCATS), 2007).
